The text below walks through data of PubChem BioAssay (EPA / NIEHS).

Inconclusive results are not listed. Calls of active or inactive are those of the source. How the source made its calls, unless noted: active means hit-call score of the fitted dose curve at least 0.9, where 1 is the maximum; inconclusive means response in the unintended direction; inactive means score below 0.9.

Test [1] addresses Retinoic acid receptor alpha (Homo sapiens) (UniProt P10276). As to the kind of experiment: ATG_DR5_RAR_CIS: Attagene CIS-FACTORIAL HepG2 Assay for human Retinoic Acid Receptor Alpha (RARE), DR5 submotif (AID 2282934; active means hit-call score of the fitted dose curve at least 0.9, where 1 is the maximum; inactive means score below 0.9). Particulars: HepG2 Attagene cis-factorial RARE DR5 reporter, mRNA; actives raise or lower the signal. Summed up:
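After 24 h of chemical exposure, transiently transfected HepG2 cells were lysed for total RNA; the DR5-regulated reporter transcript was quantified via RT-PCR and capillary electrophoresis, with activity fitted bidirectionally against DMSO.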

Test [2] is described as follows: ATG_GAL4_TRANS: Attagene TRANS-FACTORIAL HepG2 Assay for GAL4 (Internal Marker) (AID 2282976). Particulars: HepG2 Attagene TRANS GAL4 internal marker reporter. Summed up:
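Background-control readout: GAL4-UAS reporter transcript in transiently transfected HepG2 cells after 24 h compound exposure. Measured by RT-PCR, 6-FAM primer extension, HpaI digest and capillary electrophoresis; gain-of-signal fit versus DMSO.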

Test [3] concerns the target human Peroxisome Proliferator-activated Receptor delta (PPARd), PPARD (gene 5467) (UniProt Q03181). As to the kind of experiment: ATG_PPARd_TRANS: Attagene TRANS-FACTORIAL HepG2 Assay for human Peroxisome Proliferator-activated Receptor delta (PPARd) (AID 2283002). In short, it runs like this: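 Fluorescence from capillary electrophoresis of labelled RT-PCR reporter fragments gives the signal; DMSO sets baseline. Cells: HepG2 transiently carrying GAL4-UAS reporter units plus chimeric nuclear receptor-Gal4 proteins, exposed to chemicals for 24 h.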

Test [4] addresses human RAR-related Orphan Receptor beta (RORb), RORB (gene 6096) (UniProt Q92753). As to the kind of experiment: ATG_RORb_TRANS: Attagene TRANS-FACTORIAL HepG2 Assay for human RAR-related Orphan Receptor beta (RORb) (AID 2283010). Summed up: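 HepG2 cells transiently transfected with GAL4-UAS reporter units expressing chimeric NR-Gal4 protein; reporter mRNA measured 24 h after dosing by RT-PCR, 6-FAM labelling and capillary electrophoresis. Gain-of-signal fitted relative to DMSO baseline.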

Test [5] has as its target human RAR-related Orphan Receptor gamma (RORg), RORC (gene 6097) (UniProt P51449). As to the kind of experiment: ATG_RORg_TRANS: Attagene TRANS-FACTORIAL HepG2 Assay for human RAR-related Orphan Receptor gamma (RORg) (AID 2283011). Summed up: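 HepG2 cells transiently transfected with GAL4-UAS reporter units and chimeric RORg-Gal4 construct; after 24 h chemical exposure, reporter mRNA measured by RT-PCR with fluorescent capillary electrophoresis, gain of signal fitted against DMSO.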

Test [6] concerns the target Aryl hydrocarbon receptor (Homo sapiens) (UniProt P35869). As to the kind of experiment: ATG_Ahr_CIS: Attagene CIS-FACTORIAL HepG2 Assay for human Aryl Hydrocarbon Receptor (Ahr) (AID 2282930; active means hit-call score of the fitted dose curve at least 0.9, where 1 is the maximum; inactive means score below 0.9). Particulars: HepG2 AhR cis-factorial reporter transcription; actives raise or lower the signal. In short, it runs like this:
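Endogenous factor activity is tracked through cis-promoter reporter units transfected into HepG2 cells. Transcript levels at 24 h are read by fluorescent RT-PCR and capillary electrophoresis, with activity in either direction scored relative to DMSO.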

Test [7] deals with Oxysterols receptor LXR-alpha (Homo sapiens) (UniProt Q13133). As to the kind of experiment: ATG_LXRa_TRANS: Attagene TRANS-FACTORIAL HepG2 Assay for human Liver X Receptor alpha (LXRa) (AID 2282980). To be noted: HepG2 Attagene TRANS reporter, LXRa transactivation. Summed up: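 HepG2 cells transiently transfected with GAL4-UAS reporter units for chimeric NR-Gal4 proteins, exposed to chemicals for 24 h. Reporter mRNA quantified by RT-PCR and capillary electrophoresis; gain of signal fitted relative to DMSO.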

Test [8] is described as follows: ATG_M_32_TRANS: Attagene TRANS-FACTORIAL HepG2 Assay for M32 Transcription Factor (Internal Marker) (AID 2282984). Particulars: HepG2 Attagene TRANS M32 internal marker reporter. Summed up: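 HepG2 cells transiently transfected with GAL4-UAS reporter units, dosed for 24 hours. Reporter mRNA quantified by RT-PCR, 6-FAM labelling, HpaI digestion and capillary electrophoresis; internal-marker signal fitted upward relative to DMSO.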

The target of test [9] is Nuclear receptor subfamily 4 group A member 2 (Homo sapiens) (UniProt P43354). As to the kind of experiment: ATG_NURR1_TRANS: Attagene TRANS-FACTORIAL HepG2 Assay for human Nuclear Receptor Related Protein 1 (NURR1) (AID 2282985). Particulars: HepG2 Attagene TRANS reporter, mRNA readout. In short, it runs like this:
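HepG2 cells transiently transfected with NURR1-Gal4 chimera and GAL4-UAS reporter units; after 24 hr compound exposure, reporter mRNA quantified by RT-PCR and capillary electrophoresis; gain of signal fitted against DMSO.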

Test [10] deals with Peroxisome proliferator-activated receptor gamma (Homo sapiens) (UniProt P37231). As to the kind of experiment: ATG_PPARg_TRANS: Attagene TRANS-FACTORIAL HepG2 Assay for human Peroxisome Proliferator-activated Receptor-gamma (PPARg) (AID 2283007). In short, it runs like this:
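A TRANS-format multiplexed reporter assay measures activity of an exogenous chimeric NR-Gal4 protein in HepG2 cells. After 24 h of chemical exposure, reporter transcripts are amplified, fluorescently labelled and sized by capillary electrophoresis, with gain of signal scored against DMSO.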

In test [11] the target is Retinoic acid receptor RXR-alpha (Homo sapiens) (UniProt P19793). As to the kind of experiment: ATG_RXRa_TRANS: Attagene TRANS-FACTORIAL HepG2 Assay for human Retinoid X Receptor alpha (RXRa) (AID 2283012). Summed up:
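HepG2 cells transiently transfected with GAL4-UAS reporter units and chimeric RXRa-Gal4 protein, treated 24 h. Reporter mRNA measured by RT-PCR, fluorescent labelling, HpaI digestion and capillary electrophoresis. Induction fitted against DMSO.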

Test [12] is described as follows: ACEA_ER_AUC_viability: ACEA Biosciences xCELLigence Real-Time Cell Analysis on Estrogen Receptor Agonism for Viability (AID 2283782).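 Further: continuous compound exposure with impedance area under curve over 80 h; hit means loss of impedance signal meaning reduced cell growth or viability.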 Summed up:
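T47D cells preconditioned in phenol red-free RPMI with charcoal-stripped FBS, then dosed with 8-point 1:4 series from 100 uM (up to 0.5% DMSO). Impedance monitored up to ~80 h; area-under-curve loss versus DMSO taken as viability.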

Test [13] deals with Nuclear receptor subfamily 1 group I member 3 (Homo sapiens) (UniProt Q14994). As to the kind of experiment: ATG_CAR_TRANS: Attagene TRANS-FACTORIAL HepG2 Assay for human Constitutive Androstane Receptor (CAR) (AID 2282969).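 Further: activators raise reporter mRNA above DMSO so AC50 marks induction.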 To be noted: HepG2 Attagene TRANS-FACTORIAL CAR reporter. In short, it runs like this: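 HepG2 cells transiently transfected with GAL4-UAS reporter units; TRANS format reads activity of exogenous chimeric NR-Gal4 protein. After 24 h dosing, reporter mRNA quantified by RT-PCR, 6-FAM labelling and capillary electrophoresis; gain of signal fitted against DMSO.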

For test [14], the target named is Estrogen-related receptor gamma (Homo sapiens) (UniProt P62508). As to the kind of experiment: ATG_ERRg_TRANS: Attagene TRANS-FACTORIAL HepG2 Assay for human Estrogen-Related Receptor gamma (ERRg) (AID 2282977).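 Further: hits increase reporter signal over DMSO so potencies reflect activators.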 Particulars: HepG2 Attagene TRANS reporter, ERRg transactivation. Summed up:
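HepG2 cells transiently transfected with multiplexed GAL4-UAS reporter units driven by chimeric NR-Gal4 proteins; 24 h exposure. Reporter mRNA quantified by RT-PCR, fluorescent labelling, HpaI digestion and capillary electrophoresis; gain of signal vs DMSO.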

A short description of test [15]: ATG_M_19_TRANS: Attagene TRANS-FACTORIAL HepG2 Assay for M19 Transcription Factor (Internal Marker) (AID 2282974). To be noted: HepG2 Attagene TRANS-FACTORIAL M19 internal marker reporter. In short, it runs like this:
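Cells: human HepG2, transiently transfected with multiplexed reporter transcription units. Exposure: 24 h. Detection: RT-PCR of reporter mRNA with capillary electrophoresis. Analysis: gain-of-signal vs DMSO.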

Test [16] has as its target Oxysterols receptor LXR-beta (Homo sapiens) (UniProt P55055). As to the kind of experiment: ATG_LXRb_TRANS: Attagene TRANS-FACTORIAL HepG2 Assay for human Liver X Receptor beta (LXRb) (AID 2282981). Particulars: HepG2 Attagene TRANS GAL4-LXRb reporter, mRNA. Summed up:
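HepG2 cells transiently transfected with GAL4-UAS reporter units for chimeric NR-Gal4 proteins, dosed for 24 h. Reporter transcripts measured by RT-PCR and capillary electrophoresis; gain-of-signal fitting relative to DMSO.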

In test [17] the target is human Thyroid Receptor alpha (THRa1), THRA (gene 7067) (UniProt P10827). As to the kind of experiment: ATG_THRa1_TRANS: Attagene TRANS-FACTORIAL HepG2 Assay for human Thyroid Receptor alpha (THRa1) (AID 2283014). Summed up:
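HepG2 cells transiently transfected with chimeric NR-Gal4 and GAL4-UAS reporter units, dosed 24 h. Reporter mRNA quantified by RT-PCR, fluorescent labeling, HpaI digestion and capillary electrophoresis; gain-of-signal fit versus DMSO.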

The nature of test [18]: TOX21_p53_BLA_p4_viability: Viability Assessment in the Tox21 HCT-116 p53 Agonism Beta-lactamase Assay, Phase 4 (AID 2283597).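 Further: hits lower the luminescence signal meaning cytotoxicity.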 Summed up: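 HCT-116 p53-bla cells, 4000/well, dosed after 5 h attachment and incubated 16 h at 37 °C, 5% CO2. Viability from CellTiter-Glo ATP luminescence after 30 min at room temperature, taken after the beta-lactamase read; loss of signal indicates cytotoxicity.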

Test [19] can be described thus: CCTE_Harrill_HTTr_Viability_MCF7: CCTE's 6-hour Cell Viability Assessment for the High-Throughput Transcriptomics (HTTr) Platform, in MCF-7 cells cultured in DMEM + 10% fetal bovine serum, Harrill Lab (AID 2284010; active means hit-call score of the fitted dose curve at least 0.9, where 1 is the maximum; inactive means score below 0.9). Summed up:
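MCF-7 cells in DMEM + 10% FBS, 384-well, exposed 6 h to an eight-point dilution series. Membrane integrity scored by high-content imaging of propidium iodide exclusion; bidirectional fit versus DMSO.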

Test [20] in a line: CCTE_Harrill_HTTr_Apoptosis_MCF7: CCTE's 6-hour Apoptosis Assessment for the High-Throughput Transcriptomics (HTTr) Platform, in MCF-7 cells cultured in DMEM + 10% fetal bovine serum, Harrill Lab (AID 2284011; active means hit-call score of the fitted dose curve at least 0.9, where 1 is the maximum; inactive means score below 0.9). In short, it runs like this:
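MCF-7 cells in DMEM + 10% FBS exposed 6 h to chemicals over an eight-point dilution series. Caspase-3/7 activation imaged by high-content CellEvent Green staining; fitted bidirectionally versus DMSO.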

Nuclear receptor subfamily 4 group A member 2 (Homo sapiens), sequence (P43354 whole entry, looked up, the tested form may be a part): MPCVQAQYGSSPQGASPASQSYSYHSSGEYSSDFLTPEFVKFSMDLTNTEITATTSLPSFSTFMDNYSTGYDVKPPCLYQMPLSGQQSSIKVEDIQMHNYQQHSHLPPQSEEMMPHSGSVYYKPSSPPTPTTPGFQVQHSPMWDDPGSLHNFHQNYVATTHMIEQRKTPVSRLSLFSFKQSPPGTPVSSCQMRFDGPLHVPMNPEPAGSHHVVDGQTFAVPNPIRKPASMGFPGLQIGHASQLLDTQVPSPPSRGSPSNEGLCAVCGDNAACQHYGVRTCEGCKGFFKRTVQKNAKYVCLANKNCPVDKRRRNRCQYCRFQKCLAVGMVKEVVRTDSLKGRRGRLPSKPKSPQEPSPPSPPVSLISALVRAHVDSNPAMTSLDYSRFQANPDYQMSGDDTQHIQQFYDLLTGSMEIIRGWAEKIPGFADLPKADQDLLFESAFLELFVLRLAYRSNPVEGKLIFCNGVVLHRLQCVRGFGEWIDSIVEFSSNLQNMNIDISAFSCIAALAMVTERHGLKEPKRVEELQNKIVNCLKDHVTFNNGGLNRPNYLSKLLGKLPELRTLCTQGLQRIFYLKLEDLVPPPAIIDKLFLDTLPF
human Thyroid Receptor alpha (THRa1), THRA (gene 7067), sequence (P10827 whole entry, looked up, the tested form may be a part): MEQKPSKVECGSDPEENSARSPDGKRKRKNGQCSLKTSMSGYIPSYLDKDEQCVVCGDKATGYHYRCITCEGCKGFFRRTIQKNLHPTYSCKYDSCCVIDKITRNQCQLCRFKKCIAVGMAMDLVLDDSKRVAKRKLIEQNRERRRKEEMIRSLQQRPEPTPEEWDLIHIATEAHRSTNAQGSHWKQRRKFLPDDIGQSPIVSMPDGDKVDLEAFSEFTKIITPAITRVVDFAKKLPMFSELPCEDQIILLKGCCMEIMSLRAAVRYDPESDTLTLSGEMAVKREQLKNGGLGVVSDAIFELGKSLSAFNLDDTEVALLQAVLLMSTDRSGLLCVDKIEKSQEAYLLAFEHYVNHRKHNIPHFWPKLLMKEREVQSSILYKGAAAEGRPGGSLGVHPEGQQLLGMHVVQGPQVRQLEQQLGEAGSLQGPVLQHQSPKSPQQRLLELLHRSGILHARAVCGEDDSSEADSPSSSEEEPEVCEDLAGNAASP
Peroxisome proliferator-activated receptor gamma (Homo sapiens), sequence (P37231 whole entry, looked up, the tested form may be a part): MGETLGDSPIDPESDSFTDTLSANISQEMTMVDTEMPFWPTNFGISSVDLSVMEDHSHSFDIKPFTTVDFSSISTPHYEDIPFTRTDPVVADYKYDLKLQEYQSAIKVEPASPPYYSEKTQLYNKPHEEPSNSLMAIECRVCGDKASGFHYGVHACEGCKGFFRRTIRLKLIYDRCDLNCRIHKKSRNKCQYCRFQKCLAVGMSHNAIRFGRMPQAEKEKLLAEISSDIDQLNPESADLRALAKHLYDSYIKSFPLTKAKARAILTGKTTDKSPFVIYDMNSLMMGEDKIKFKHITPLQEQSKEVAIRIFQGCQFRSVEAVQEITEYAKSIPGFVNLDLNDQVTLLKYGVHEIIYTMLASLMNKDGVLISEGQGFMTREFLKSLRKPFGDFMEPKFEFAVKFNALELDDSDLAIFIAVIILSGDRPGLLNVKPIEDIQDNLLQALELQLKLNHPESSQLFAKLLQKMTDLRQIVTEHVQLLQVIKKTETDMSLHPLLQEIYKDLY
Retinoic acid receptor alpha (Homo sapiens), sequence (P10276 whole entry, looked up): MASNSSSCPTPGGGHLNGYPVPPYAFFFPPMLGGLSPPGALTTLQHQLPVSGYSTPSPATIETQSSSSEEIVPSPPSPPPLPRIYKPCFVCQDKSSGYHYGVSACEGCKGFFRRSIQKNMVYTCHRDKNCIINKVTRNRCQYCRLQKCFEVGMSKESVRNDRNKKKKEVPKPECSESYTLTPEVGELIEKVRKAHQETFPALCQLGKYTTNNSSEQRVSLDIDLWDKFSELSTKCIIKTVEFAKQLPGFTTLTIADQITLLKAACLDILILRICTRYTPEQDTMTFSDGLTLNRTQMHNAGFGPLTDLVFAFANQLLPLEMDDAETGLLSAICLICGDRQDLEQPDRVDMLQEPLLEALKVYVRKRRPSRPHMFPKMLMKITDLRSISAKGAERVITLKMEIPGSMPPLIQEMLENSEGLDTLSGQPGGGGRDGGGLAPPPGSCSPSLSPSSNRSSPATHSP
Oxysterols receptor LXR-alpha (Homo sapiens), sequence (Q13133 whole entry, looked up, the tested form may be a part): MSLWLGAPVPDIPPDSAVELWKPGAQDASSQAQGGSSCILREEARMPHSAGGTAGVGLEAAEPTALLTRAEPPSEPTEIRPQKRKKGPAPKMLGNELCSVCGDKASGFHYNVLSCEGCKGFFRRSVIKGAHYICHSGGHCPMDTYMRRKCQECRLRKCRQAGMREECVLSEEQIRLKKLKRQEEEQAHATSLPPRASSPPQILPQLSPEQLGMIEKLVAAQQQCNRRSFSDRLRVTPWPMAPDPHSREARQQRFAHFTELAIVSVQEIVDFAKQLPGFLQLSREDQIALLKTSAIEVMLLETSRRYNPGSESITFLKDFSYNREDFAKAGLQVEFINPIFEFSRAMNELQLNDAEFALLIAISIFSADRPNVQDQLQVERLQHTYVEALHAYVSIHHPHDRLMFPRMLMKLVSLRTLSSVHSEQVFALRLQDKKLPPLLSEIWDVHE
Aryl hydrocarbon receptor (Homo sapiens), sequence (P35869 whole entry, looked up): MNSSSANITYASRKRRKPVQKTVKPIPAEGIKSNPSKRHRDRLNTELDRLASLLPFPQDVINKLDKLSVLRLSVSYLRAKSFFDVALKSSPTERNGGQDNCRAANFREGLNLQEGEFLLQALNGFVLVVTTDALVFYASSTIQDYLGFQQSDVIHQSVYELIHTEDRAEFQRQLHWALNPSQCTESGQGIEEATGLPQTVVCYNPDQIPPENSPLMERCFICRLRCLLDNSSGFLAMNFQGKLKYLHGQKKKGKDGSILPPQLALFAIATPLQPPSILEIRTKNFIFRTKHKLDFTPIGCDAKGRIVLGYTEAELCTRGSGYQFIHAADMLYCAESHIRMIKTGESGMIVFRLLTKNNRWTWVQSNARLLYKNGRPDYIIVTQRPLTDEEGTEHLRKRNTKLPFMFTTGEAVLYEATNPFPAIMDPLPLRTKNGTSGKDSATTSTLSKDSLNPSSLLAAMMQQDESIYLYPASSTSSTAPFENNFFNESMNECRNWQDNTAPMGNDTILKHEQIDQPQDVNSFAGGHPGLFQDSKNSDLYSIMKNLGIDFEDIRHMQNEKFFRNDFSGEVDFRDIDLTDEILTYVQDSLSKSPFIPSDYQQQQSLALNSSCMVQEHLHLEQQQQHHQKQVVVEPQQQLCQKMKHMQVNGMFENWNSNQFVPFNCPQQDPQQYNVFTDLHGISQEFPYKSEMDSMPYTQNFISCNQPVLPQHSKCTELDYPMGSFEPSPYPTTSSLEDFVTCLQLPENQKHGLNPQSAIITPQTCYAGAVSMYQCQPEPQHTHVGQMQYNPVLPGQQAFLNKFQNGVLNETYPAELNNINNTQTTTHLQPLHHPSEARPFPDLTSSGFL
human Peroxisome Proliferator-activated Receptor delta (PPARd), PPARD (gene 5467), sequence (Q03181 whole entry, looked up, the tested form may be a part): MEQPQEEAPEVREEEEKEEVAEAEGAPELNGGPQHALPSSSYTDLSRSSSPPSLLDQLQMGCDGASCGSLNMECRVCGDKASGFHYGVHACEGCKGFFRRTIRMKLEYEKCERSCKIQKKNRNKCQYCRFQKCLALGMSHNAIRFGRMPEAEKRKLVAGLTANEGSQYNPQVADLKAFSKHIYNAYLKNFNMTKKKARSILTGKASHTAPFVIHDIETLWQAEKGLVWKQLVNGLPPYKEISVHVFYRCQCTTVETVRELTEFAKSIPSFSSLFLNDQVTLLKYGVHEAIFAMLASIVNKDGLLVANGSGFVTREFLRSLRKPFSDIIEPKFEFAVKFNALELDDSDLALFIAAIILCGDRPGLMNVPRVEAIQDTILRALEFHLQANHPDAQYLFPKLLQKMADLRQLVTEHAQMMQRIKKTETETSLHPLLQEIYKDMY
Retinoic acid receptor RXR-alpha (Homo sapiens), sequence (P19793 whole entry, looked up, the tested form may be a part): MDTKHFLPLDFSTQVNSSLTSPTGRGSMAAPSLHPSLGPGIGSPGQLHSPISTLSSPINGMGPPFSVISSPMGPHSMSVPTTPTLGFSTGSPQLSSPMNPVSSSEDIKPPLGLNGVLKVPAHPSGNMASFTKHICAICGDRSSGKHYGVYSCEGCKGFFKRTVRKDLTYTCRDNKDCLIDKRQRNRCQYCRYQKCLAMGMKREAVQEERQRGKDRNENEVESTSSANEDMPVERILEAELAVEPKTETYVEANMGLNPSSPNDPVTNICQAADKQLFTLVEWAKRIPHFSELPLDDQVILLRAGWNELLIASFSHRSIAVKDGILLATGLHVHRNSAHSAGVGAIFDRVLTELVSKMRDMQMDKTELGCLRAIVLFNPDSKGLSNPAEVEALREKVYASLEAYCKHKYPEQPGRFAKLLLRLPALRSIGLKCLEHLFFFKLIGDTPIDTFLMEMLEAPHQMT
Nuclear receptor subfamily 1 group I member 3 (Homo sapiens), sequence (Q14994 whole entry, looked up, the tested form may be a part): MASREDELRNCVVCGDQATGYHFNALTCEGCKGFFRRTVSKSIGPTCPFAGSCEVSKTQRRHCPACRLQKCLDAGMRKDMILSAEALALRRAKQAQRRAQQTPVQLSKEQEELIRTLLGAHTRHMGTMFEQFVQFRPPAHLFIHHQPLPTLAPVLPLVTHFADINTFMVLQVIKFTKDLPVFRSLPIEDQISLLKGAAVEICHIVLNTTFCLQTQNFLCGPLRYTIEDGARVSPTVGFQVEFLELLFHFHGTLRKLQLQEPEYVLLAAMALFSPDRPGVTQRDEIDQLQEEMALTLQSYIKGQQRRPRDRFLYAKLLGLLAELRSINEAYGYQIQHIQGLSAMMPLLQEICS

For the compound `[O-][n+]1ccc(Cl)cc1`, the compound was classed as inactive in test [1], in [2], in test [3], in test [4] and in test [5].
On to `CC1=C(CC=O)C(C)(C)CCC1`, for which the call in test [6], in test [7], in [8], in test [9], in test [10] and in test [4] was inactive. Besides, the compound was classed as inactive in [11]. Besides, the AC50 in test [12] was 64.2 µM (active).
With `Cc1cc(-n2nc3ccc(Cl)cc3n2)c(O)c(C(C)(C)C)c1`, the result in test [1], in test [13], in test [2], in test [14], in test [9] and in test [3] was inactive. Moreover, the compound was called inactive in test [5] and in test [11].
Consider `C[Si](C)(C)O[Si](C)(C)O[Si](C)(C)C`, for which the result in test [6], in test [15], in test [7], in [3] and in [10] was inactive.
Take `OCCN(CCO)c1cccc(Cl)c1`: the compound was called inactive in test [6], in test [13], in test [2], in test [10] and in test [11].
On to `CCCCn1cc[n+](C)c1`, for which the outcome in test [6], in [7], in test [16], in test [9] and in test [17] was inactive.
Turning to `CCCCCCCCCCC1CO1` (centres undefined), the compound was called inactive in test [6], in test [15], in [2], in [8], in test [9] and in test [3]. For the same compound, the compound was classed as inactive in [10] and in [17]. The AC50 in test [12] is 32.9 µM (active).
As for `CN(C)CCC(c1ccc(Cl)cc1)c1ccccn1` (centres undefined), the result in [6], in [15], in test [2], in test [18], in [12] and in [19] was inactive. Also, the result in [20] was inactive.
For `NC(N)=Nc1nc(CSCCC(N)=NS(N)(=O)=O)cs1`, the compound was classed as inactive in [1], in test [2], in test [8], in test [17], in [18] and in [19]. Also, the result in [20] was inactive.

In general, AC50 refers to the concentration giving half of the maximal activity seen.
